Targets with a hit are over-represented here; the source holds about 7,900 in all. About 0.6% of all pairs of compound and target were hits. A number with no mark means an inactive call.
Columns and labels:
Assay in all cases: log2 fold change, soluble protein after heating vs DMSO (PISA); higher = thermal stabilisation; K562 cells, 10 uM, 30 min; active = over 0.2 and 3.5 SD of the protein, either way, in both replicates (recomputed)
[1] = compound: CC1=C(C=C(C=C1)NC(=O)C2=CC(=CC=C2)C(C)(C)C#N)NC3=CC4=C(C=C3)N=CN(C4=O)C
Summary of the method: (§1)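 Values are thermal stability changes relative to control samples and are taken from duplicates. They are stated as log2 fold changes. Before quantification by TMTpro 16plex LC-MS/MS with equalised channel sums, K562 cells at 2×10^6 cells/mL were treated with 10 μM compound for 30 min, heated in aliquots for 3 min across 48°C-58°C, pooled, extracted in PBS with 0.5% NP-40 at 4°C, and centrifuged at 21,000xg for 90 min to give the soluble supernatant.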

[2] = compound: CC1=C(C=C(C=C1)NC(=O)C2=CC(=CC=C2)N(C)C)NC(=O)C3=CC=C(C=C3)O
Summary of the method: as §1

[3] = compound: CC1=CC=C(C=C1)SC2=C3C=C(SC3=CN=C2)C(=O)N
Summary of the method: as §1

[4] = compound: CC1=NC(=CC=C1)C2=C(N=C(N2)C(C)(C)C)C3=CC4=NC=CN=C4C=C3
Summary of the method: as §1

[5] = compound: CCCCN(Cc1ccc(C(=O)NO)cc1)C(=O)Nc1ccccc1 [Nexturastat A]
Summary of the method: as §1

[6] = compound: CCCS(=O)(=O)Nc1ccc(F)c(C(=O)c2c[nH]c3ncc(-c4ccc(Cl)cc4)cc23)c1F [vemurafenib]
Summary of the method: as §1

[7] = compound: CCCS(=O)(=O)Nc1ccc(F)c(C(=O)c2c[nH]c3ncc(Cl)cc23)c1F
Summary of the method: as §1

[8] = compound: CCCc1cc(C)[nH]c(=O)c1CNC(=O)c1cc(-c2ccnc(N3CCN(C)CC3)c2)cc2c1cnn2C(C)C
Summary of the method: as §1

[9] = compound: CCN(CC)Cc1ccc2cc(COC(=O)Nc3ccc(C(=O)NO)cc3)ccc2c1 [givinostat]
Summary of the method: as §1

[10] = compound: CCN(CCCOc1ccc2c(Nc3cc(CC(=O)Nc4cccc(F)c4)[nH]n3)ncnc2c1)CCOP(=O)(O)O [barasertib]
Summary of the method: as §1

[11] = compound: CC[C@@H]1C(=O)N(C)c2cnc(Nc3ccc(C(=O)NC4CCN(C)CC4)cc3OC)nc2N1C1CCCC1
Summary of the method: as §1

[12] = compound: CC[C@@H]1C(=O)N(C)c2cnc(Nc3ccc(C(=O)N[C@H]4CC[C@H](N5CCN(CC6CC6)CC5)CC4)cc3OC)nc2N1C(C)C [volasertib]
Summary of the method: as §1

[13] = compound: CC[C@H](C)N1C=C(C2=C(C=C(C=C21)C3=CN=C(C=C3)N4CCNCC4)C(=O)NCC5=C(C=C(NC5=O)C)C)C
Summary of the method: as §1

[14] = compound: CC[C@H](C)[C@@H](C(=O)N[C@@H]([C@@H](C)O)C(=O)N[C@@H](CC(C)C)C(=O)[C@]1(CO1)C)NC(=O)[C@H]([C@@H](C)CC)N(C)C(=O)C [epoxomicin]
Summary of the method: as §1

[15] = compound: CCn1c(C(=O)N(C2CC2)C2CC2)cc2c3c(ncn3C)c(Nc3cc(C)n(C)n3)nc21
Summary of the method: as §1

[16] = compound: CCn1cc(-c2ccnc3[nH]c(-c4cccc(CN(C)C)c4)cc23)c(-c2ccc(NC(=O)N(C)C)cc2)n1
Summary of the method: as §1

[17] = compound: CN(C)CC(=O)Nc1ccc2[nH]c(=O)c3ccccc3c2c1
Summary of the method: as §1

[18] = compound: CN(CCOC1=CC=C(C=C1)C[C@H]2C(=O)NC(=O)S2)C3=CC=CC=N3 (racemic) [rosiglitazone]
Summary of the method: as §1

[19] = compound: CN1C2=C(C3=C1C(=O)N(N=C3)CC4=CC(=CC=C4)N)SC(=C2)S(=O)C
Summary of the method: as §1

[20] = compound: CN1CCC(CNc2ccc3ncc(-c4cccc(OC(F)(F)F)c4)n3n2)CC1
Summary of the method: as §1

SESN2 (UniProt P58004)
Sequence of UniProt P58004 (P58004 whole entry, looked up): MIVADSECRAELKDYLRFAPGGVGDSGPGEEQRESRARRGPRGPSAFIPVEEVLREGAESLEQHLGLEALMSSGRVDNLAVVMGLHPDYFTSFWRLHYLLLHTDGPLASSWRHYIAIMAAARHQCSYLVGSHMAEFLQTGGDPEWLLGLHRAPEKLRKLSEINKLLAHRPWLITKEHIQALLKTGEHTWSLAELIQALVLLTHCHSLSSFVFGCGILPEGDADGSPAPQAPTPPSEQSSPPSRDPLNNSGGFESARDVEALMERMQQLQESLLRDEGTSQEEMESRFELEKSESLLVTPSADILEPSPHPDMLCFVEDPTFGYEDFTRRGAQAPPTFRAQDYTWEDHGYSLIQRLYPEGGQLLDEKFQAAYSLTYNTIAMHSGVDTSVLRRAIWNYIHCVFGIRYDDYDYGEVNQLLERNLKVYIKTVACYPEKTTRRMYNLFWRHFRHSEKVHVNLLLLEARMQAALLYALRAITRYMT
log2 fold change [1]: 0.166
log2 fold change [2]: -0.069
log2 fold change [3]: -0.017
log2 fold change [4]: -0.031
log2 fold change [5]: 0.094
log2 fold change [6]: 0.194
log2 fold change [7]: 0.186
log2 fold change [8]: 0.19
log2 fold change [9]: 0.046
log2 fold change [10]: 0.119
log2 fold change [11]: -0.244
log2 fold change [12]: -0.522 (active)
log2 fold change [13]: 0.165
log2 fold change [14]: 0.083
log2 fold change [15]: 0.061
log2 fold change [16]: -0.292
log2 fold change [17]: 0.115
log2 fold change [18]: -0.081
log2 fold change [19]: 0.015
log2 fold change [20]: -0.247

RPS20 isoform 2 (UniProt P60866)
log2 fold change [1]: 0.056
log2 fold change [2]: 0.021
log2 fold change [3]: -0.049
log2 fold change [4]: -0.077
log2 fold change [5]: 0.112
log2 fold change [6]: -0.117
log2 fold change [7]: -0.068
log2 fold change [8]: 0.008
log2 fold change [9]: -0.032
log2 fold change [10]: -0.063
log2 fold change [11]: 0.114
log2 fold change [12]: 0.31
log2 fold change [13]: -0.009
log2 fold change [14]: -0.103
log2 fold change [15]: -0.02
log2 fold change [16]: 0.065
log2 fold change [17]: -0.03
log2 fold change [18]: -0.037
log2 fold change [19]: 0.091
log2 fold change [20]: 0.063

ROCK1 (UniProt Q13464)
log2 fold change [1]: 0.003
log2 fold change [2]: -0.073
log2 fold change [3]: -0.016
log2 fold change [4]: -0.037
log2 fold change [5]: 0.093
log2 fold change [6]: 0.052
log2 fold change [7]: 0.036
log2 fold change [8]: -0.019
log2 fold change [9]: 0.031
log2 fold change [10]: 0.021
log2 fold change [11]: -0.005
log2 fold change [12]: -0.083
log2 fold change [13]: 0.005
log2 fold change [14]: -0.011
log2 fold change [15]: 0.002
log2 fold change [16]: -0.05
log2 fold change [17]: -0.011
log2 fold change [18]: 0.042
log2 fold change [19]: 0.031
log2 fold change [20]: 0.096

RPS12 (UniProt P25398)
log2 fold change [1]: 0.036
log2 fold change [2]: 0.006
log2 fold change [3]: -0.013
log2 fold change [4]: -0.027
log2 fold change [5]: 0.038
log2 fold change [6]: -0.057
log2 fold change [7]: -0.035
log2 fold change [8]: 0.073
log2 fold change [9]: -0.035
log2 fold change [10]: -0.059
log2 fold change [11]: 0.108
log2 fold change [12]: 0.219
log2 fold change [13]: 0.038
log2 fold change [14]: -0.021
log2 fold change [15]: -0.002
log2 fold change [16]: 0.063
log2 fold change [17]: -0.028
log2 fold change [18]: -0.037
log2 fold change [19]: 0.064
log2 fold change [20]: 0.079

RBM4 (UniProt Q9BWF3)
Sequence of UniProt Q9BWF3 (Q9BWF3 whole entry, looked up): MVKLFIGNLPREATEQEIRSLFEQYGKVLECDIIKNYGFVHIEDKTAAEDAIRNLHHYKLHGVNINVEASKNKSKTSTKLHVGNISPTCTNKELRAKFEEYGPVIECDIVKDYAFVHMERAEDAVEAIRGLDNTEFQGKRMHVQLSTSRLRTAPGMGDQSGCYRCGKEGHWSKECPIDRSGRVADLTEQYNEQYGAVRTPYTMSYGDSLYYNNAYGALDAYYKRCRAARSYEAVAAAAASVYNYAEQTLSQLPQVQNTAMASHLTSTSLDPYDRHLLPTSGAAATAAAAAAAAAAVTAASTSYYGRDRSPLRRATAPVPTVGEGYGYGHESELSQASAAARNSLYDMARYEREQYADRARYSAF
log2 fold change [1]: -0.041
log2 fold change [2]: -0.033
log2 fold change [3]: -0.061
log2 fold change [4]: -0.034
log2 fold change [5]: 0.081
log2 fold change [6]: 0.01
log2 fold change [7]: 0.052
log2 fold change [8]: 0.003
log2 fold change [9]: 0.071
log2 fold change [10]: 0.018
log2 fold change [11]: -0.043
log2 fold change [12]: -0.3 (active)
log2 fold change [13]: 0.057
log2 fold change [14]: -0.018
log2 fold change [15]: -0.079
log2 fold change [16]: 0.059
log2 fold change [17]: -0.024
log2 fold change [18]: -0.034
log2 fold change [19]: 0.129
log2 fold change [20]: -0.091

SETMAR (UniProt Q53H47)
Sequence of UniProt Q53H47 (Q53H47 whole entry, looked up): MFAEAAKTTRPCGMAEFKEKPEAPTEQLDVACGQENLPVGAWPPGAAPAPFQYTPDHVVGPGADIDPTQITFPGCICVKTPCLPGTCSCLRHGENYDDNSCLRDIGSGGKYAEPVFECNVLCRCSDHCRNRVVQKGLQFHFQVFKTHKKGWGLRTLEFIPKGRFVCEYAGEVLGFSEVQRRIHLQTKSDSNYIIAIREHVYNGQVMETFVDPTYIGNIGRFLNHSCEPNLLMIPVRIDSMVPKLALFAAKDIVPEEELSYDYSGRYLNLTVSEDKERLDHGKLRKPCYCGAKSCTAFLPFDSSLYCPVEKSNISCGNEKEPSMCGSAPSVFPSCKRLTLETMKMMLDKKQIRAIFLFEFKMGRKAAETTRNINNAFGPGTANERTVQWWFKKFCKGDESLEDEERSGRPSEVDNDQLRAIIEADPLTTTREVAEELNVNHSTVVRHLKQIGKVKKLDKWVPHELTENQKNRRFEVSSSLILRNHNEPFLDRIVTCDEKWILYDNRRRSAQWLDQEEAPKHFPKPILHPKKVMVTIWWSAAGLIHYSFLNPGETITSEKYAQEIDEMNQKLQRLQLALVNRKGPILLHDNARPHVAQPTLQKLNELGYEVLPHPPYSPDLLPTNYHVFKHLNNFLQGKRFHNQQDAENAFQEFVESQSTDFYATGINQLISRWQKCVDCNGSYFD
log2 fold change [1]: 0.128
log2 fold change [2]: 0.061
log2 fold change [3]: -0.023
log2 fold change [4]: -0.049
log2 fold change [5]: -0.041
log2 fold change [6]: 0.018
log2 fold change [7]: 0.021
log2 fold change [8]: 0.01
log2 fold change [9]: -0.036
log2 fold change [10]: 0.051
log2 fold change [11]: -0.071
log2 fold change [12]: -0.045
log2 fold change [13]: 0.058
log2 fold change [14]: 0.045
log2 fold change [15]: -0.047
log2 fold change [16]: 0.015
log2 fold change [17]: 0.012
log2 fold change [18]: 0.005
log2 fold change [19]: -0.045
log2 fold change [20]: 0.108

RBM33 (UniProt Q96EV2)
Sequence of UniProt Q96EV2 (Q96EV2 whole entry, looked up): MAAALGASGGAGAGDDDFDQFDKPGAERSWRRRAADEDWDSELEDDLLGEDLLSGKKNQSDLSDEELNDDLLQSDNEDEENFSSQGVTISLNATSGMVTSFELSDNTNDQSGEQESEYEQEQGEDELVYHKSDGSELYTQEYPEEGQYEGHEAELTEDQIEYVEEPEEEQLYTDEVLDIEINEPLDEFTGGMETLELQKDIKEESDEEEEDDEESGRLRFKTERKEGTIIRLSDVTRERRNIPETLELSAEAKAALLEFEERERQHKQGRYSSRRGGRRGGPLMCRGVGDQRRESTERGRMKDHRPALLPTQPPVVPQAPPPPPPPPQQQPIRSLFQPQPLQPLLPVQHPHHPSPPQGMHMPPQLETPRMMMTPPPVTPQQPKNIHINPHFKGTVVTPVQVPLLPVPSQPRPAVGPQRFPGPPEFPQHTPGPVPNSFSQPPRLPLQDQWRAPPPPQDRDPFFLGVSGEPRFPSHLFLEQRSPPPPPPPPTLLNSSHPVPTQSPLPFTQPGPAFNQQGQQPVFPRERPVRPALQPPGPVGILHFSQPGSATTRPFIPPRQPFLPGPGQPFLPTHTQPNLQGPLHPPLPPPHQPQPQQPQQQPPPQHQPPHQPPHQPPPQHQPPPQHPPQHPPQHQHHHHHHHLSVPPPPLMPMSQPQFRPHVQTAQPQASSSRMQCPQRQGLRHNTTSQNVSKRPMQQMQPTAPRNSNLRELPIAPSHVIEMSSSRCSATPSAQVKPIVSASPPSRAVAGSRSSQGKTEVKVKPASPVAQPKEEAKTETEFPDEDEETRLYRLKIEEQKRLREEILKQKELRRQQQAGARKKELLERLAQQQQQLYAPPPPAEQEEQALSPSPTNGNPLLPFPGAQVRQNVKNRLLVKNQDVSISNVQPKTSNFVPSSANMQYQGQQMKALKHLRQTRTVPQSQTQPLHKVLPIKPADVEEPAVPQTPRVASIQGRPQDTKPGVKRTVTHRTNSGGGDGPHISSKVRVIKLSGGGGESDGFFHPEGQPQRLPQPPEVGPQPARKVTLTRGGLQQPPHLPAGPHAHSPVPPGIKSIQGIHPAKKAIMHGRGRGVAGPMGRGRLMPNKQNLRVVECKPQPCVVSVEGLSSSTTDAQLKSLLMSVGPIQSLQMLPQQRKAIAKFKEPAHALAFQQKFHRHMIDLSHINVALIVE
log2 fold change [1]: -0.024
log2 fold change [2]: -0.001
log2 fold change [3]: -0.014
log2 fold change [4]: 0.014
log2 fold change [5]: 0.021
log2 fold change [6]: -0.019
log2 fold change [7]: 0.022
log2 fold change [8]: 0.022
log2 fold change [9]: 0.077
log2 fold change [10]: 0.037
log2 fold change [11]: -0.101
log2 fold change [12]: -0.105
log2 fold change [13]: 0.035
log2 fold change [14]: 0.022
log2 fold change [15]: 0.012
log2 fold change [16]: -0.005
log2 fold change [17]: -0.025
log2 fold change [18]: -0.024
log2 fold change [19]: 0.023
log2 fold change [20]: 0.004

SASH1 (UniProt O94885)
Sequence of UniProt O94885 (O94885 whole entry, looked up): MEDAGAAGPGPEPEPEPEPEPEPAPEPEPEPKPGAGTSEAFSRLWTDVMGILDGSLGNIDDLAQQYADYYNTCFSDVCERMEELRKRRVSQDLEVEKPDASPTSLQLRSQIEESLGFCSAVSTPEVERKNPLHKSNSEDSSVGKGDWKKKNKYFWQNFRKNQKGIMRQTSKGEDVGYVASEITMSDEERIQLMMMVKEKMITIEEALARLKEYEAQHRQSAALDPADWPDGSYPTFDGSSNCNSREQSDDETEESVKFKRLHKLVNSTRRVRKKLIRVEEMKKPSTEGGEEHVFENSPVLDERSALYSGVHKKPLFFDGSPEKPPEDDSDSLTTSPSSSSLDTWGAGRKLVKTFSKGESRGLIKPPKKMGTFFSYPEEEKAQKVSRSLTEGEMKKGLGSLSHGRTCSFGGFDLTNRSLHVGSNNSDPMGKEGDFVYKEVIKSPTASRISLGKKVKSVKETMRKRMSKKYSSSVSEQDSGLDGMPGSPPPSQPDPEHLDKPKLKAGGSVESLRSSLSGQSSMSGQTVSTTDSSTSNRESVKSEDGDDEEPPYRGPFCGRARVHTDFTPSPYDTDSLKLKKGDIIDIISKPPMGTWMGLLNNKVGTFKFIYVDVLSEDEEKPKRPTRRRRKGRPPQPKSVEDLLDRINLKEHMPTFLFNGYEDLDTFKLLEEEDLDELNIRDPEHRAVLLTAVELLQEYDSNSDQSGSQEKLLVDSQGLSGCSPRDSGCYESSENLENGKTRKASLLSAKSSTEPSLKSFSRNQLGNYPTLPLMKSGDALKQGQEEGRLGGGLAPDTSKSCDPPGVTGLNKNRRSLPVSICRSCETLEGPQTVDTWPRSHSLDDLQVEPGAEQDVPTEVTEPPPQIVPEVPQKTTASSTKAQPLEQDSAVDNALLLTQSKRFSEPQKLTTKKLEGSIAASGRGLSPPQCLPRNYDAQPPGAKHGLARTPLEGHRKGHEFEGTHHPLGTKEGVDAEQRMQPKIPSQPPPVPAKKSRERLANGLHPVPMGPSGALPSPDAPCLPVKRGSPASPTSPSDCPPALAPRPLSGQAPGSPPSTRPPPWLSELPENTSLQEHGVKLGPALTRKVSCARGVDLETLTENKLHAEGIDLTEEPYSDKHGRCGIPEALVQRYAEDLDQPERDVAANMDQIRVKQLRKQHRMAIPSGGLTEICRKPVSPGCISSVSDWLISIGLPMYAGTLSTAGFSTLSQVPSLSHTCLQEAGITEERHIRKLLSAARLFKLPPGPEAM
log2 fold change [1]: 0.046
log2 fold change [2]: -0.013
log2 fold change [3]: 0.024
log2 fold change [4]: 0.01
log2 fold change [5]: 0.038
log2 fold change [6]: -0.043
log2 fold change [7]: 0.097
log2 fold change [8]: -0.031
log2 fold change [9]: -0.063
log2 fold change [10]: 0.071
log2 fold change [11]: -0.136
log2 fold change [12]: -0.308 (active)
log2 fold change [13]: 0.044
log2 fold change [14]: -0.075
log2 fold change [15]: -0.012
log2 fold change [16]: 0.027
log2 fold change [17]: 0.042
log2 fold change [18]: 0.044
log2 fold change [19]: 0.054
log2 fold change [20]: -0.29
